Results on 94 compounds are retold here after PubChem BioAssay AID1376 (SRMLSC, 2008).

The inhibition is the change of the read-out against control, counted positive when it falls.

Screen size: about 220,000 compounds; about 530 (0.24%) were called active. Cut-off read from the data, not from the text of the source: active = inhibition above about 13%; inconclusive = no clear call, values can overlap the other calls; inactive = below that. Shown is part of a subset that was picked to be rich in actives. Measured potencies and affinities stand elsewhere.

Bifunctional protein GlmU (Mycobacterium tuberculosis (strain ATCC 25618 / H37Rv)), sequence (P9WMN3 whole entry, looked up): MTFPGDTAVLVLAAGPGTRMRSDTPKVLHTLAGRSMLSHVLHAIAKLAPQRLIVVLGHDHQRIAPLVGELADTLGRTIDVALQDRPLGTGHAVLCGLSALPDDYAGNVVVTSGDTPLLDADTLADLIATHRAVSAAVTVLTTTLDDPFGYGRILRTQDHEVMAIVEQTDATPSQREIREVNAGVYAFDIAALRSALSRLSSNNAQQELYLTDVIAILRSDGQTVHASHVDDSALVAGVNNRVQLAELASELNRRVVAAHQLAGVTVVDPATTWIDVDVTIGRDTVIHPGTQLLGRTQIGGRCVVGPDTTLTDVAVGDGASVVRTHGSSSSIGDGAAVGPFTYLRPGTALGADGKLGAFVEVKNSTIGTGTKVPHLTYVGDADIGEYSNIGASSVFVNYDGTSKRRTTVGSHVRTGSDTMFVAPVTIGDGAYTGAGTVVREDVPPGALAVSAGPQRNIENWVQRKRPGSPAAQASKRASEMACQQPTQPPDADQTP

The experiment has as its target Bifunctional protein GlmU (Mycobacterium tuberculosis (strain ATCC 25618 / H37Rv)) (UniProt P9WMN3). Description: inhibition of mycobacterial GlmU enzyme – biochemical, glucosamine-1-phosphate acetyltransferase (AID 1376).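 Note: 0% = complete reaction with vehicle and 100% = reaction without substrate.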 Particulars: M. tuberculosis GlmU acetyltransferase enzyme assay; active compounds read high;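 tested at 30 µM in the primary screen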.
Consider `Cc1cccc(CSc2nc3c(cc2C#N)CN(C)CC3)c1`, for which the inhibition is -4.03% (inactive).
Turning to `COc1cccc(OCC(Cn2cnc3ccccc32)OC(C)=O)c1` (centres undefined), the inhibition is -0.44% (inactive).
As to `O=C(c1coc(=O)c(Br)c1)N1CCCc2ccccc21`, the inhibition is -0.3% (inactive).
Regarding `Cc1noc(NS(=O)(=O)c2ccc(N/C=C\C(=O)c3ccc(F)cc3)cc2)c1C`, the inhibition was 4.6% (inactive).
Turning to `C=CCc1cc(/C=C/c2nc(O)c([N+](=O)[O-])c(=O)[nH]2)cc(OC)c1O`, the inhibition was 14.5% (active).
Regarding `CCC(c1nnnn1CCC(C)C)N1CCC(C(N)=O)CC1` (centres undefined), the inhibition was 2.94% (inactive).
For `COc1ccc(OCc2n[nH]c(=S)o2)cc1`, the inhibition is 2.56% (inactive).
As to `O=C(/C=C/c1ccco1)Nc1cccc(C(=O)Nc2ccccc2C(=O)O)c1`, the inhibition was 14.7% (active).
For `CCC1(C)Cc2c(C#N)c(N)n(-c3ccccc3)c(=O)c2CO1` (centres undefined), the inhibition is 13.3% (active).
Regarding `NC(=S)n1[nH]c(-c2ccc([N+](=O)[O-])cc2)c(N=Nc2ccccc2[N+](=O)[O-])c1=O`, the inhibition is -2.18% (inactive).
With `Cc1cccc(-n2c(-c3ccco3)nc3ccccc3c2=O)n1`, the inhibition is -2% (inactive).
Regarding `CCN(CC)C(=O)CSc1nc2ccccc2c(=O)n1CC`, the inhibition was -0.44% (inactive).
For the compound `O=C(c1cccc(Cl)c1)N1CCN(Cc2c[nH]c3ccccc23)CC1`, the inhibition was 7.63% (inactive).
`CCOC(=O)CN1C(=O)S/C(=C/c2ccc(O)c([N+](=O)[O-])c2)C1=O`: the inhibition is 6.11% (inactive).
With `Cc1ccc(-n2cccc2/C=C2/NC(=O)N(CC(=O)Nc3cccc(C)c3)C2=O)cc1` the figure was 10.8% (inactive); with `CSc1ncccc1C(=O)OCC(=O)NC1CCS(=O)(=O)C1` (centres undefined), 3.34% (inactive).
Turning to `CC1=C(C/C(C)=C/c2ccccc2)/C(=C/CO)[C@@H]2OC(=O)O[C@]2(C)C12CC2`, the inhibition was 3.53% (inactive).
Turning to `CC(=O)Nc1ccc2cc3ccc(NC(C)=O)cc3nc2c1`, the inhibition is 29.2% (active).
As to `CC(=O)Nc1ccc(C(=O)NNC(=O)c2cc([N+](=O)[O-])cc([N+](=O)[O-])c2)cc1`, the inhibition was 2.49% (inactive).
Next, `COc1ccc(Cl)cc1NC(=O)NC(C)C`: -2.94% (inactive); `O=[N+]([O-])c1cc(Cl)cc(/C=N/Nc2nc3ccccc3s2)c1O`: 0.98% (inactive).
As for `O=[N+]([O-])c1cccnc1Oc1cccnc1`, the inhibition was 6.22% (inactive).
With `O=C1NC(=S)S/C1=C/c1ccc(N2CCOCC2)o1`, the inhibition was 11.4% (inactive).
As to `O=[N+]([O-])c1cccnc1N1CCOCC1`, the inhibition is 1.56% (inactive).
As for `S=c1[nH]nc(COc2cccc(Cl)c2)n1Cc1ccccc1`, the inhibition is 2.34% (inactive).
As to `CCOP(=O)(C1=C(O)C(=O)C(C(C)(C)C)=CC1=O)c1ccccc1` (centres undefined), the inhibition was 19.3% (active).
With `CC1Cc2ccccc2N1C(=O)C1CCCN(S(=O)(=O)c2cccc3cccnc23)C1` (centres undefined) the figure was -0.65% (inactive).
With `O=C1NC(=O)N(Cc2ccccc2Cl)C(=O)/C1=C/c1cccs1` the figure was 1.69% (inactive).
Next, `CCCN1C(=O)c2cc(C(=O)Nc3ccc(OC)cc3OC)ccc2C1Nc1ccc(OC)cc1OC` (centres undefined): -6.94% (inactive); `CC(C)(C)C1CCC(=NNC(=O)c2cc3c(s2)CCCC3)CC1` (centres undefined): -4.64% (inactive).
With `CCc1ccc(-n2c(SCC(=O)N3CCC(C(=O)O)CC3)nnc2-c2ccncc2)cc1`, the inhibition is 14.8% (active).
In the case of `COc1ccc(/C=C2\SC(=S)N(C(Cc3ccccc3)C(=O)O)C2=O)cc1` (centres undefined), the inhibition is 1.51% (inactive).
For the compound `O=C1c2cccc(O)c2C(=O)c2c(O)cccc21`, the inhibition is 6.42% (inactive).
On to `CCn1c2ccccc2c2cc(/C=N/n3cnnc3)ccc21`, for which the inhibition is 6.56% (inactive).
In the case of `Cc1ccccc1-c1nnc(SCC#N)o1`, the inhibition was 5.25% (inactive).
`O=Cc1ccc(-c2cccc(C(=O)O)c2)o1`: the inhibition is 3.12% (inactive).
Next, `Cc1ccccc1CN1C(=O)CSc2ccc(C(=O)N3CCOCC3)cc21`: 0.57% (inactive); `COc1ccc(N2CCN(c3ccc(N)cc3C#N)CC2)cc1`: -1.62% (inactive).
In the case of `COc1cccc(C(=O)Cn2c(=N)n(C)c3ccccc32)c1`, the inhibition is 13% (active).
Regarding `CN(C(=O)COC(=O)c1n[nH]c2ccccc12)c1ccccc1`, the inhibition is -0.77% (inactive).
As to `CC(C)C(=O)N1CCN(c2ccc(NC(=O)c3cccs3)cc2)CC1`, the inhibition is -0.11% (inactive).
Take `COc1cc(/C=N/NC(=O)CCn2c3ccccc3c3ccccc32)cc(OC)c1OC`: the inhibition was 1.58% (inactive).
Consider `COC(C[C@H]1O[C@@H]1C(=O)[C@H](C)OCc1ccccc1)OC`, for which the inhibition is 5.93% (inactive).
Turning to `Cc1ccc(C2=CSC3=NS(=O)(=O)CCN23)cc1C`, the inhibition was -2.13% (inactive).
Take `CNc1ccc(/C=C(\C#N)c2ccccn2)cc1[N+](=O)[O-]`: the inhibition is 13.2% (active).
Regarding `Cc1nn(Cc2c(F)cccc2Cl)c(C)c1NC(=O)C1CC1`, the inhibition is 1.68% (inactive).
In the case of `C=CCN(CC=C)Cc1c(O)ccc2c1oc(=O)c1ccccc12`, the inhibition is -2.23% (inactive).
Consider `Oc1c(Cl)cc(Cl)cc1Sc1cc(Cl)cc(Cl)c1O`, for which the inhibition is 13.1% (active).
With `COc1cc(NS(=O)(=O)c2ccc(Nc3nc(-c4ccccn4)cs3)cc2)nc(OC)n1`, the inhibition is -0.88% (inactive).
For the compound `O=C(/C=C/NNC(=O)c1ccccc1)c1ccc(Br)cc1`, the inhibition was -1.06% (inactive).
In the case of `Cc1ccc(-c2nc3ccccc3s2)cc1NC(=S)NC(=O)/C=C/c1ccco1`, the inhibition was 3.24% (inactive).
Turning to `O=C(O)Cn1nc(-c2ccccc2)oc1=O`, the inhibition is 12.9% (active).
Next, `COc1ccc(OCCCC(=O)NCCc2nc3ccccc3[nH]2)cc1`: 5.71% (inactive); `COc1ccc(Cc2c(O)nc(SCC(=O)c3ccc(OC)cc3)[nH]c2=O)cc1`: 2.96% (inactive).
As to `Cc1ccc2c(c1)sc1nc(=O)n(-c3cccc(Cl)c3)c(=O)n12`, the inhibition was 38.6% (active).
For `Cc1ccc(N=c2ssnc2Cl)cc1`, the inhibition is 17.6% (inactive).
Next, `Cc1cc(C(=O)NC(C)c2ccccc2)c2cc(F)ccc2n1` (centres undefined): 2.48% (inactive); `COc1ccc(CN2C(=O)NC(=O)/C(=C/c3ccc([N+](=O)[O-])s3)C2=O)cc1`: 6.92% (inactive); `CC1(C)CC(=O)c2c(oc3cc(O)c(O)cc23)C1`: -1.56% (inactive).
Take `CC(C)CNc1c(N)c(=O)oc2ccccc12`: the inhibition is -2.95% (inactive).
Next, `O=C(O)CC(C(=O)Nc1ccc(Cl)c(Cl)c1)C1CCCO1` (centres undefined): 5.87% (inactive).
For `O=C(O)COc1c(Cl)cc(/C=C2\NC(=O)NC2=O)cc1Br`, the inhibition was 3.85% (inactive).
With `CCOc1ccccc1NC=C1C(=O)OC2(CCCCC2)OC1=O`, the inhibition is -1.31% (inactive).
Consider `O=C(CSc1ccccc1C(=O)O)NCC1CCCCC1`, for which the inhibition is -4.3% (inactive).
In the case of `N#C/C(=C/c1ccncc1)c1nc2ccccc2s1`, the inhibition is -6.23% (inactive).
Next, `Cc1cc(C)n2nc(CC(=O)NCc3ccc(F)cc3)nc2n1`: 3.44% (inactive).
For `NC(=O)[C@@H]1CC2(CC(c3cccc(NC(=O)COc4ccc(Cl)cc4)c3)=NO2)CN1C(=O)COc1ccc(Cl)cc1` (some centres undefined), the inhibition was 3.68% (inactive).
In the case of `COCCCNC(=O)/C(C#N)=C/c1ccc(OCC(=O)O)c(OC)c1`, the inhibition is 13.8% (active).
`S=c1[nH]nc(-c2ccncc2)n1/N=C/C=C/c1ccco1`: the inhibition is 13.6% (active).
For `O=C(O)c1cccc(Cn2c(Cl)c(/C=N/NC(=O)c3ccccc3)sc2=O)c1`, the inhibition is 1.79% (inactive).
With `Cc1cc(N2CCN(C(=O)c3ccco3)CC2)n2nc(-c3cccc(F)c3)cc2n1`, the inhibition is -0.85% (inactive).
Next, `O=C(Cn1nc(-c2ccccc2)c2ccccc2c1=O)Nc1cccc(O)c1`: 3.9% (inactive).
As to `O=[N+]([O-])c1cccc(/C=N/Nc2ccccn2)c1`, the inhibition was 0.69% (inactive).
With `Cc1ccc(N2NC(=O)/C(=C/c3ccc(-c4ccc(Cl)c(C(=O)O)c4)o3)C2=O)cc1`, the inhibition is 7.4% (inactive).
For the compound `CCOC(=O)c1cc2sccc2n1CC(=O)C(C)(C)C`, the inhibition was -4.29% (inactive).
Consider `CC(C)(C)S(=O)(=O)c1ccsc1C(=O)O`, for which the inhibition was 0.11% (inactive).
With `CN1C(=O)S/C(=C/c2cccn2-c2cccc(C(=O)O)c2)C1=O` the figure was -3.46% (inactive).
In the case of `CCS(=O)(=O)Nc1ccc(C2=NN(C(=S)Nc3ccccc3)C(c3ccco3)C2)cc1` (centres undefined), the inhibition was -0.65% (inactive).
As for `O=C(COc1ccc(Cc2ccccc2)cc1)c1ccc(F)cc1`, the inhibition is -3.15% (inactive).
Turning to `CC(CCc1ccccc1)NC(=O)c1ccccc1` (centres undefined), the inhibition is -2.82% (inactive).
For the compound `Cc1ccc2c(C(=O)CN3CCN(c4ccccc4)CC3)c(C)[nH]c2c1`, the inhibition was 14.3% (active).
For `CC(C)CN(C(=O)CSc1nnc2c(Cl)cc(C(F)(F)F)cn12)C1CCS(=O)(=O)C1` (centres undefined), the inhibition was 52.2% (inactive).
On to `Cc1cccc(-n2c(-c3ccoc3C)n[nH]c2=S)c1`, for which the inhibition was 11.9% (inactive).
In the case of `Cc1ccc(C(OCCN(C)C)c2cccc(C(F)(F)F)c2)cc1` (centres undefined), the inhibition is 2% (inactive).
`C=CCn1c(COc2ccccc2)nnc1SCC(=O)Nc1ccc(S(N)(=O)=O)cc1`: the inhibition was 0.44% (inactive).
`O=C(O)c1ccc(N=Cc2c(O)n(Cc3ccc(F)cc3)c(=O)[nH]c2=O)cc1`: the inhibition was -1% (inactive).
As to `O=C1N=c2ccccc2=C1c1sc(NS(=O)(=O)Cc2ccccc2)nc1O`, the inhibition was 5.63% (inactive).
As for `CC12CCC(C(=O)NCCc3ccccc3)(OC1=O)C2(C)C` (centres undefined), the inhibition was 0.84% (inactive).
With `COc1ccc(NC(=O)/C(Cl)=C(/Cl)S(=O)Cc2ccc(C)cc2)cn1` (centres undefined) the figure was 7.38% (inactive).
In the case of `CCSc1nc2c(c(=O)[nH]c(=O)n2C)n1CC(O)COc1ccccc1` (centres undefined), the inhibition was -3.27% (inactive).
With `COc1ccc(C(=O)OCC(=O)Nc2cc(S(=O)(=O)N3CCOCC3)ccc2N2CCCC2)cc1` the figure was 0.15% (inactive).
For the compound `Oc1cccc(C(=S)N2CCCCC2)c1`, the inhibition was -2.56% (inactive).
Consider `Cc1cc(/C=N/NC(=O)c2cccc([N+](=O)[O-])c2)c(C)n1-c1ccccc1`, for which the inhibition is -3.02% (inactive).
For the compound `C/C(=N\N=C1\NC(=O)C(Cc2ccccc2)S1)c1ccccc1` (centres undefined), the inhibition is 2.56% (inactive).
